Results filed as inconclusive are left out. Activity calls are given as the source filed them. The call rests on the fitted dose curve; in most records, active means well fitted inhibition curve with a large enough effect; inconclusive means small, poorly fitted or top-dose-only effect; inactive means flat fitted curve, though single readings scatter.
assay: qHTS to identify inhibitors of the type 1 interferon - major histocompatibility complex class I in skeletal muscle: primary screen against the NCATS LOPAC collection (AID 1347405); conditions: iHSKM muscle cells, IFN-b-induced MHC-I HiBiT luminescence, 24 h; series mostly up to 45.9 µM; activity change, negative = inhibition: at the top concentration;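 further: lytic HiBiT luminescence reporting HLA-B protein level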
Outline: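 Cells: C25cl48 human myoblasts, HiBiT-tagged HLA-B*08:01, stimulated with IFN-beta 4.0 ng/ml. Compounds are titrated 1:4.3 over 7 points from 46 uM final and incubated 24 hrs; endogenous MHC class I is quantified by HiBiT lytic luminescence.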
On the % scale 0 is the no-effect control and ±100 the full control effect; potency means the concentration at half of the fitted maximal effect.

Row | SMILES | activity change, negative = inhibition | Potency
1 | CO[C@H]1O[C@@H]2O[C@]3(C)CC[C@@H]4[C@@H](C)CC[C@H]([C@H]1C)[C@]24OO3 | -0.0711% (inactive) | –
2 | COc1ccc(C(=O)/C(Cc2cc(OC)c(OC)c(OC)c2)=C(\C(=O)O)c2ccc3c(c2)OCO3)cc1 | – | 14.1 µM (active)
3 | O=C(/C=C/c1ccc(O)c(O)c1)OCCc1ccccc1 | -27.8% (inactive) | –
4 | Cc1cc(NC2CCCCC2)nc(-n2nc(C)cc2C)n1 | -7.16% (inactive) | –
5 | CO/N=C(\C(=O)N[C@@H]1C(=O)N2C(C(=O)O)=C(COC(C)=O)CS[C@H]12)c1csc(N)n1 | -2.46% (inactive) | –
6 | COc1cc2c(CCNC(C)=O)c[nH]c2cc1Cl | -3.06% (inactive) | –
7 | Cc1cc(NC(=O)Nc2ccc3c(ccn3C)c2)sn1 | -4.57% (inactive) | –
8 | O=[N+]([O-])c1ccc(CSc2ncnc3c2ncn3[C@@H]2O[C@H](CO)[C@@H](O)[C@H]2O)cc1 | -3.79% (inactive) | –
9 | CN1CCc2cc(NC(=O)Nc3cccnc3)ccc21 | -3.23% (inactive) | –
10 | Cc1ccc(O)c(N=Nc2ccccc2)n1 | 11% (inactive) | –
11 | CN1[C@@H](CC(=O)c2ccccc2)CCC[C@H]1C[C@H](O)c1ccccc1 | 9.83% (inactive) | –
12 | Oc1ccc(C2CNCc3sccc32)cc1O (centres undefined) | -4.43% (inactive) | –
13 | CCCCC#Cc1nc(NC)c2ncn([C@@H]3O[C@H](CO)[C@@H](O)[C@H]3O)c2n1 | -0.772% (inactive) | –
14 | O=C(Nc1ccncc1)c1cc([N+](=O)[O-])ccc1Cl | – | 15.8 µM (active)
15 | OC[C@H]1O[C@@H](n2cnc3c(NC4CCCC4)ncnc32)[C@H](O)[C@@H]1O | -14.5% (inactive) | –
16 | O=C(CCSCc1ccco1)NNC(=O)N1Cc2ccccc2Oc2ccc(Cl)cc21 | -13.8% (inactive) | –
17 | CC[C@H]1OC(=O)[C@H](C)[C@@H](O[C@H]2C[C@@](C)(OC)[C@@H](O)[C@H](C)O2)[C@H](C)[C@@H](O[C@@H]2O[C@H](C)C[C@H](NC)[C@H]2O)[C@](C)(O)C[C@@H](C)CN(C)[C@H](C)[C@@H](O)[C@]1(C)O | 2.06% (inactive) | –
18 | CCC1C(=O)OCC1Cc1cncn1C (centres undefined) | – | inactive
19 | O=C(O)CC1CCCc2ccccc2C1O (centres undefined) | 1.36% (inactive) | –
20 | NCCSSCCN | -8.62% (inactive) | –

Row | SMILES | activity change, negative = inhibition | Potency
21 | COc1cccc(OC)c1OCCNCC1COc2ccccc2O1 (centres undefined) | -12.1% (inactive) | –
22 | NC(N)=NC(=O)c1nc(Cl)c(N2CCCCCC2)nc1N | -18% (inactive) | –
23 | O=C(O)c1cc([N+](=O)[O-])ccc1NCCCc1ccccc1 | -8.12% (inactive) | –
24 | O=C1NCc2c1c1c3ccccc3[nH]c1c1[nH]c3ccccc3c21 | – | 7.94 µM (active)
25 | COCCOc1cc2nc[nH]c(=O)c2cc1OCCOC | -8.97% (inactive) | –
26 | O=C(CCCCCN1CCN(c2ccccc2-c2ccccc2)CC1)NC1CCCc2ccccc21 (centres undefined) | -7.27% (inactive) | –
27 | CCNc1nc2c(ncn2[C@H]2C[C@H](O)[C@@H](CO)O2)c(=O)[nH]1 | 4.82% (inactive) | –
28 | Brc1cc2c(cc1[C@H]1Nc3ccccc3[C@H]3C=CC[C@H]31)OCO2 | -1.69% (inactive) | –
29 | COc1ccccc1CN[C@@H]1CCCN[C@@H]1c1ccccc1 | -9.74% (inactive) | –
30 | CC(C)CC(NP(=O)(O)O[C@@H]1O[C@@H](C)[C@H](O)[C@@H](O)[C@H]1O)C(=O)NC(Cc1c[nH]c2ccccc12)C(=O)O (some centres undefined) | 3.33% (inactive) | –
31 | CCCC(CCC)C(=O)OC1CC2CCC(C1)[N+]2(C)C (centres undefined) | -12.5% (inactive) | –
32 | NO | -0.513% (inactive) | –
33 | Clc1ccc(N2CCN(Cc3cc4ccccn4n3)CC2)cc1 | 0.583% (inactive) | –
34 | Nc1ncnc2c1ncn2[C@@H]1O[C@H](COP(=O)(O)CP(=O)(O)OP(=O)(O)O)[C@@H](O)[C@H]1O | -1.31% (inactive) | –
35 | COCCOc1cc2ncnc(Cl)c2cc1OCCOC | 2.79% (inactive) | –
36 | O=C(O)CCCC[C@@H]1CCSS1 | -15.6% (inactive) | –
37 | O=C(c1ccc(OCCCc2cnc[nH]2)cc1)C1CC1 | -2.64% (inactive) | –
38 | O=C1C(SCCO)=C(SCCO)C(=O)c2ccccc21 | – | 10 µM (active)
39 | N[C@@H](CC(=O)O)C(=O)O | 10.4% (inactive) | –

Reference: PubChem BioAssay (NCATS)
